According to PubChem BioAssay (NCATS):
Records with an inconclusive call do not appear. Active and inactive are the calls of the source. Unless noted, calls come from the whole dose curve; as a rule, active = well fitted curve in the direction sought with a large enough effect; inconclusive = small, poorly fitted or top-dose-only effect, or another doubt; inactive = no such curve, though single readings can be large; an effect the other way counts as inactive or inconclusive.

Columns and labels:
[1] = Cell Viability - LYMP2-001 (AID 921); note: series mostly up to about 92 µM; nearly all actives have a fitted effect of over 70% in size
Outline: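 CellTiter-Glo luminescence (intracellular ATP) after 24 hr compound exposure at 37 C, 2500 lymphoblastoid cells/well in complete medium. AC50 fitted with standard Hill equation; tetraoctylammonium bromide positive control.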

[2] = MultiTox-Fluor Cytotoxicity Assay - LYMP1-001 - Dead Cells (AID 946); note: potency is the fitted concentration of half-maximal effect
Outline: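 Cytotoxicity as increased dead-cell protease fluorescence (bis-AAF-R110, 485/520 nm), read 60 min after MultiTox-Fluor reagent. Human lymphoblastoid line exposed 16 h; Hill-fitted AC50, with DMSO as 0% and 15 uM tetraoctylammonium bromide as 100%.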

[3] = MultiTox-Fluor Cytotoxicity Assay - LYMP1-001 - Live Cells (AID 947)
[4] = Cell Viability - LYMP1-002 - Assay at 16 hr (AID 948)
Outline: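 LYMP1-002 human lymphoblastoid cells, 2500/well; 5 hr 37 C; cpd 16 hr 37 C; CellTiter-Glo 30 min RT; luminescence (ATP). Concentration-response, Hill-fit AC50. Pos ctrl tetraoctylammonium bromide.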

[5] = MultiTox-Fluor Cytotoxicity Assay - LYMP1-002 - Live Cells (AID 955);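 note: cells exposed to compound for 16 hours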; note: potency is the fitted concentration of half-maximal effect
Outline: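 Read-out is live-cell protease activity (cell-permeant GF-AFC substrate, fluorescence Ex/Em=405/510), where a decrease indicates acute toxicity. Human lymphoblastoid cells were treated 16 hours at 37 C in a concentration series, and AC50 values came from standard Hill modelling.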

[6] = MultiTox-Fluor Cytotoxicity Assay - LYMP1-002 - Dead Cells (AID 960); note: nearly all actives have a fitted effect of over 60% in size; note: potency is the fitted concentration of half-maximal effect
Outline: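 LYMP1-002 cells 2500/well; 5 hr 37 C pre-incubation; compound 16 hr 37 C; MultiTox-Fluor reagent 60 min RT; dead-cell fluor Ex/Em 485/520. Norm. to DMSO (0%) vs 15 uM tetraoctylammonium bromide (100%); Hill AC50.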

[7] = MultiTox-Fluor Cytotoxicity Assay - LYMP1-003 - Dead Cells (AID 961); note: nearly all actives have a fitted effect of over 70% in size
Outline: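 Dead-cell protease release, detected as bis-AAF-R110 fluorescence at 485/520 nm, was measured in LYMP1-003 cells after 16 h compound treatment at 37 C. AC50 values came from Hill-modeled qHTS curves normalized to DMSO (0%) and 15 uM tetraoctylammonium bromide (100%).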

[8] = Cell Viability - LYMP1-003 - Assay at 24 hr (AID 963)
Outline: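 Cells seeded at 2500/well, 5 hr at 37 C; compounds added; 24 hr at 37 C; CellTiter-Glo added, 30 min room temperature; luminescence read. Decrease in ATP taken as cytotoxicity, AC50 from Hill modelling.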

[9] = Cell Viability - LYMP2-003 (AID 965);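 note: cells exposed to compounds for 24 h before reading; nearly all actives have a fitted effect of over 50% in size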; note: potency is the fitted concentration of half-maximal effect
Outline: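 CellTiter-Glo luminescence (cellular ATP) after 24 h compound exposure at 37 C in complete medium; 2500 cells/well, 5 h settling beforehand. Concentration-response fitted to standard Hill equation for AC50. Tetraoctylammonium bromide served as positive control.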

[10] = Cell Viability - LYMP2-004 (AID 966); note: nearly all actives have a fitted effect of over 65% in size
Outline: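 Cells seeded 2500/well, rested 5 hr at 37 C, dosed across a concentration series, incubated 24 hr at 37 C, then CellTiter-Glo added for 30 min at room temperature and luminescence read. Hill fitting gave AC50.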

[11] = Cell Viability - LYMP2-005 (AID 967); note: series mostly up to about 92 µM
Outline: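 Steps: seed 2500 LYMP2-005 cells/well, incubate 5 h at 37 C, add compound, incubate 24 h at 37 C, add CellTiter-Glo, wait 30 min at RT, read luminescence. Concentration-response data fitted to Hill equation for AC50.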

[12] = target: Muscarinic acetylcholine receptor M1 (Rattus norvegicus) (UniProt P08482); assay: qHTS Assay for Antagonists of Acetylcholine Muscarinic M1 Receptor: Kinetic Measurement of Intracellular Calcium Response (AID 943);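 note: Fluo-4 calcium signal as peak divided by basal fluorescence over 4 min; series mostly up to about 35 µM; nearly all actives have a fitted effect of over 75% in size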
Outline: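 Rat M1-CHO cells, 2000/well, overnight → Fluo-4 no-wash dye with probenecid, 1 h 37C → compound 10 min, room temp → basal read 6 s → carbachol EC80 (100 nM) → 4 min kinetic read; peak/basal.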

[13] = target: Pyruvate kinase (Leishmania mexicana) (UniProt Q27686); assay: qHTS Validation Assay for Inhibitors of Leishmania Mexicana Pyruvate Kinase (AID 945)
Outline: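 An endpoint luciferase assay: 0.2 nM LmPYK E451W turns over 0.5 mM PEP with 0.1 mM ADP for 1 h at room temperature, pH 7.2, before PKLight addition. Values are normalized to DMSO-only wells.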

[14] = target: Pyruvate kinase PKM (Homo sapiens) (UniProt P14618); assay: qHTS Assay for Activators of Human Muscle Pyruvate Kinase (AID 954; active = well fitted curve in the direction sought with a large enough effect, not every such curve was filed as active)
Outline: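 Human PKM2 activity is measured as ATP generation, detected by luciferase-coupled luminescence. The enzyme (0.1 nM) acts on 0.5 mM PEP and 0.1 mM ADP for 1 h at ambient temperature; data are normalized to uninhibited and full-inhibition wells.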

[15] = Confirmation and Secondary Assay for Modulators of Hemoglobin Beta Chain Splicing at IVS2 705 locus (AID 930);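 note: HeLa cells stably expressing the EGFP-705 splicing reporter; GFP fluorescence per well restored by corrected splicing of the IVS2-705 intron in EGFP; series mostly up to about 46 µM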
Outline: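 Per-well GFP, captured at 1 x 8 µm resolution with 488 nm excitation, served as the read-out for HeLa EGFP-705 cells incubated 2 days with test compound versus DMSO.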

[16] = qHTS Assay for Identification of Small Molecule Antagonists for Thrombopoietin (TPO) Signaling Pathway (AID 918); conditions: TPO-dependent cell signaling reporter, antagonist mode; note: potency is the fitted concentration of half-maximal effect; nearly all actives have a fitted effect of over 60% in size
Outline: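 Ba/F3 (murine, hTPO-R, GPIIb-luc reporter); overnight IL-3 withdrawal; cpd + TPO 26 pM final (EC50); 24 h 37 C/5% CO2; Steadylite luminescence after 10 min RT.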

Measured: Potency

Sequence of Pyruvate kinase (Leishmania mexicana) (Q27686 2-499 E452W): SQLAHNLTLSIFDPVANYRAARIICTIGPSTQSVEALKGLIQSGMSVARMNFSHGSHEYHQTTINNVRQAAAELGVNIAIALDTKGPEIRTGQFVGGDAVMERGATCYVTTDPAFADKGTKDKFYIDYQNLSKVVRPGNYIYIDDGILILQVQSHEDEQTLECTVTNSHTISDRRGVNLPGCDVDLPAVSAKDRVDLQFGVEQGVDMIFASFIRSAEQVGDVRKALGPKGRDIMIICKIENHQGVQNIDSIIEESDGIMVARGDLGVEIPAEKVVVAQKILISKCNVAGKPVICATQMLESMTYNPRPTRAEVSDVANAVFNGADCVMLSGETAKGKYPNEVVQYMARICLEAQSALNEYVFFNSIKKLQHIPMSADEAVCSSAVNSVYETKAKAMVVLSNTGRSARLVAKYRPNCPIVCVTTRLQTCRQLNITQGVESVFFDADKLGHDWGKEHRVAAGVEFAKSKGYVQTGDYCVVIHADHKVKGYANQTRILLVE
Sequence of Pyruvate kinase PKM (Homo sapiens) (P14618 whole entry, looked up): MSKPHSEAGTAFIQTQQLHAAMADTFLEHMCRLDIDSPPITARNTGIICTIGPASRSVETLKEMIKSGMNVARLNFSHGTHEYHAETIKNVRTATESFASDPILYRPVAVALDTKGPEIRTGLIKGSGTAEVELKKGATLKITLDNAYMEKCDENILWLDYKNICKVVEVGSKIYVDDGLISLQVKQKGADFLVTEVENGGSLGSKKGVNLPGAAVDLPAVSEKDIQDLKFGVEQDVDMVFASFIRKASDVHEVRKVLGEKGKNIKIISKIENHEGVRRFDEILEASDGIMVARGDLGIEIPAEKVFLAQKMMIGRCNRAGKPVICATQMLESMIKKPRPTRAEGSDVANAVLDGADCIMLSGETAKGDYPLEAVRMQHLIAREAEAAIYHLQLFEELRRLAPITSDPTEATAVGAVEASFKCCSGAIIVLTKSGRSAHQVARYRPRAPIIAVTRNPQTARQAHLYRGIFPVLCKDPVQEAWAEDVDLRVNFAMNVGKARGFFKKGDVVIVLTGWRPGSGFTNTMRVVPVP
Sequence of Muscarinic acetylcholine receptor M1 (Rattus norvegicus) (P08482 whole entry, looked up): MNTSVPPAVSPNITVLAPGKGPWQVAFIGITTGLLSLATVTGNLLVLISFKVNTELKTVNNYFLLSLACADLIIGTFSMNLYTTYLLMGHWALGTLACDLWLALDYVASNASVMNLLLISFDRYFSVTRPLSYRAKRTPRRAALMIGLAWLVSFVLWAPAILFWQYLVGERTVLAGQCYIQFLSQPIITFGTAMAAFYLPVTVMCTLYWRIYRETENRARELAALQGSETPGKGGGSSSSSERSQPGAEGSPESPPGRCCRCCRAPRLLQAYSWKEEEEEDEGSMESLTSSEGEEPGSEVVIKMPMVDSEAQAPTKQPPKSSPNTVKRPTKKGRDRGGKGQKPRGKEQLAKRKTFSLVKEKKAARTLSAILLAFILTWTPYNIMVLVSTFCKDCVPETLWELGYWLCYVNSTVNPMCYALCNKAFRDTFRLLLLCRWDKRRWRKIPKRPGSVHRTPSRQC

O=c1[nH]cnc2c1ncn2[C@H]1CC[C@@H](CO)O1
inactive: [1] | [2] | [3] | [4] | [5] | [6] | [7] | [8] | [9] | [10] | [11]

CC(=O)c1ccc(S(=O)(=O)NC(=O)NC2CCCCC2)cc1
inactive: [1] | [12] | [13] | [2] | [3] | [4] | [14] | [5] | [7] | [8] | [9] | [10] | [11]

CC(=O)O[C@]1(C(C)=O)CC[C@H]2[C@@H]3C=C(Cl)C4=CC(=O)[C@@H]5C[C@@H]5[C@]4(C)[C@H]3CC[C@@]21C
inactive: [1] | [3] | [4] | [5] | [6] | [7] | [8] | [9]

C[C@]12CCC3c4ccc(O)cc4CCC3C1CCC2=O (stereo partly drawn)
inactive: [15]

CC/C(=C(\c1ccccc1)c1ccc(OCCN(C)C)cc1)c1ccccc1
inactive: [15] | [13] | [14]
active: [16] 10 µM | [2] 50.1 µM | [5] 31.6 µM | [6] 25.1 µM | [9] 39.8 µM

COc1cc(O)c2c(c1)C(=O)c1cc(C)cc(O)c1C2=O
inactive: [15]

Cc1cccc(C)c1OCC(C)N (stereo not drawn)
inactive: [15]

CC1(C)CCC2=C(O1)c1ccccc1C(=O)C2=O
inactive: [13] | [14]
active: [16] 1.58 µM

CCCCC1C(=O)N(c2ccccc2)N(c2ccccc2)C1=O
inactive: [1] | [15] | [13] | [2] | [3] | [4] | [14] | [5] | [6] | [7] | [8] | [9] | [10] | [11]

CC(C)(C)c1ccc(C(O)CCCN2CCC(C(O)(c3ccccc3)c3ccccc3)CC2)cc1 (stereo not drawn)
active: [16] 2.51 µM
inactive: [13] | [14]

O=c1c(O)c(-c2ccc(O)cc2)oc2cc(O)cc(O)c12
inactive: [1] | [2] | [3] | [4] | [5] | [6] | [7] | [8] | [9] | [10] | [11]

O=C1NC(=O)C(c2ccccc2)(c2ccccc2)N1
inactive: [1] | [15] | [13] | [2] | [4] | [14] | [5] | [7] | [8] | [9] | [10] | [11]

CCCCCCCCCCCC1=C(O)C(=O)C=C(O)C1=O
inactive: [15]

O=C(O)Cc1cccc2ccccc12
inactive: [1] | [2] | [3] | [4] | [5] | [6] | [7] | [8] | [9] | [10] | [11]

O=c1c(-c2ccc(O)cc2)coc2cc(O)ccc12
inactive: [1] | [15] | [2] | [3] | [4] | [14] | [5] | [6] | [7] | [8] | [9] | [10] | [11]

CN(C)CCC(c1ccccc1)c1ccccn1 (stereo not drawn)
inactive: [1] | [15] | [2] | [3] | [4] | [5] | [6] | [7] | [8] | [9] | [10] | [11]
